Vaccinia Venus – vaccinia inhibition (Venus reporter). Vaccinia virus Venus reporter expression, fluorescence. Potency, µM (highest dose often 36.5 µM), for the others: top-dose activity change, negative = inhibition, actives largely listed as inhibitors. hit rate 0.46% among 330,000. AID 720580; calls by dose curve; tested in A549 cells; further: potency means the concentration at half of the fitted maximal effect; nearly all actives have a fitted effect of over 30% in size
HCMV antiviral – inhibitors of human cytomegalovirus; hit rate 4.5% among 410,000; activity change, negative = inhibition, % at 57.5 µM; AID 1259415; HFF cells, HCMV-luciferase reporter, 72 h; hits give low values; in the data active means activity change below about -60%; inconclusive means no clear call, values can overlap the other calls; inactive means above about -39%
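HFF cells seeded 16 h at 37C, treated with compounds, infected with luciferase-reporter HCMV at MOI 1 PFU/cell; luciferase read at 72 h post infection, normalized to buffer-only and Salinomycin controls.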
FMDV antiviral – foot and mouth disease virus antiviral activity. FMDV antiviral cell-based qHTS. Potency, µM (top dose mostly 57.9 µM), for inactives: at the top dose activity change, negative = inhibition, actives largely listed as inhibitors. hit rate 1.2% among 410,000. AID 1159524; calls by dose curve; tested in HEK293T cells; further: read-out not given here; potency means the concentration at half of the fitted maximal effect; nearly all actives have a fitted effect of over 45% in size
VACV mCherry inh – vaccinia inhibition (mCherry reporter); Vaccinia virus mCherry reporter infection, fluorescence; Potency, µM (top dose mostly 36.5 µM), inactives show top-dose activity change, negative = inhibition, hits mostly inhibitors; hit rate 0.63% among 310,000; AID 720579; calls by dose curve; tested in A549 cells; further: potency means the concentration at half of the fitted maximal effect; nearly all actives have a fitted effect of over 35% in size
LASV entry inh – inhibitors of Lassa virus binding or cell entry. Lassa virus pseudotype entry inhibition, cell reporter. Potency, µM (titrated, usually from 37.9 µM), for inactives: top-dose activity change, negative = inhibition, actives largely listed as inhibitors. hit rate 1.2% among 300,000; calls by dose curve; tested in HEK293 cells; further: potency means the concentration at half of the fitted maximal effect; nearly all actives have a fitted effect of over 50% in size
Marburg entry inh – blocks Marburg virus binding to or entry into cells. Marburg virus pseudotyped entry inhibition, cell reporter. Potency, µM (doses to about 37.8 µM), inactives show at the highest dose activity change, negative = inhibition, actives largely listed as inhibitors. hit rate 1.8% among 300,000; calls by dose curve; tested in HEK293 cells; further: potency means the concentration at half of the fitted maximal effect
* = called active by the depositor; i = inactive; ? = inconclusive; · = not tested or not shown; [ ] = dose if it differs, or a comment. Most compounds without a hit are left out; they make up all but 6.5% or so of the library. On the % scale 0 is the no-effect control and ±100 the full control effect.

SMILES	Vaccinia Venus	HCMV antiviral	FMDV antiviral	VACV mCherry inh	LASV entry inh	Marburg entry inh
Cc1ccc(NC(=O)CN2C(=O)C3(SCC(=O)N3c3cccc(Cl)c3)c3ccccc32)cc1C (stereo unspecified)	-7.1%	-64.8*	-11.3%	?	?	·
COc1ccc2c(CC(=O)Nc3ncc(C)s3)coc2c1	?	-77.5*	13.7%	-14.8%	0.3%[46.1 µM]	?
CC(C(=O)NCCN1C(=O)S/C(=C\c2cccnc2)C1=O)N1C(=O)c2ccccc2C1=O (stereo unspecified)	·	-8.3	-30.2%	·	-0.8%	31.9%
CC(=O)Nc1ccc(C(=O)OCC(=O)N(c2ccccc2)C2CCS(=O)(=O)C2)cc1 (stereo unspecified)	·	0.6	1.8%	·	·	·
Cn1nc(C(F)(F)F)c(/C=N/OC(=O)c2ccccc2)c1Cl	·	19.7	-1.7%	·	-1.4%	12.2%
CN1CCc2c1nc1ccccc1c2N=C1CCCN1Cc1ccccc1	·	-61.3*	-27.7%	·	?	?
COc1ccc(Oc2ccc3c(-c4ccccc4F)noc3n2)c(F)c1	·	0.4	·	·	·	·
Cc1cc(NC(=O)CCC(=O)N(Cc2ccccc2)C2(C(=O)NC3CCCCC3)CCCC2)no1	-13.4%	?	-5.3%	i	?	?
O=C1C2CC=CCC2C(=O)N1CC(=O)N(Cc1ccccc1)C1CCS(=O)(=O)C1 (stereo unspecified)	·	20.4	2.6%	·	15.6%	?
NC(=S)Nc1ncc(C(F)(F)F)cc1Cl	-9.1%	-92.0*	-13.5%	-9.4%	15.3%	-14.8%[46.1 µM]
CCCC(C)C1(CC)C(=O)NC(=Nc2ccccc2OC)NC1=O (stereo unspecified)	·	3.9	-18.2%	·	-10.4%	-3.2%
Cc1cc(NC(=O)OC(C)(C)C)c(-n2nnnc2C(C(=O)c2ccc3c(c2)OCO3)N2CCCCC2)cc1C (stereo unspecified)	·	-8.3	·	·	·	·
O=C(CSc1nnc(NC(=O)c2ccccc2)s1)NCc1ccco1	1.1%	37.3	16.1%	-14.5%	?	?
NC(=O)COC(=O)CC(c1ccccc1)c1ccccc1	-3.1%	-20.7	-8.9%	i	9.3%	4.7%[46.1 µM]
CC(CNC(=O)C1CCN(C(=O)N2CCOc3ccc(Cl)cc32)CC1)c1ccccc1 (stereo unspecified)	1.3%	-0.2	-27.2%	7.0%	-16.6%[46.1 µM]	·
S=C(NCCc1ccccc1)NN=C1CCCCCC1	-5.9%	-92.4*	53.6%	-18.9%	-2.1%	18.9%[46.1 µM]
COc1c([N+](=O)[O-])c(=O)oc2ccccc12	-3.9%	66.7	-14.9%	-4.4%	16.6%	4.9%
Cc1cc(C)cc(Cn2ncc(Cl)c(Cl)c2=O)c1	-1.8%	-84.1*	28.2µM*	-14.2%	?	11.2µM*
CCCN1C(=O)c2ccccc2NC1c1ccc(Cl)c(Cl)c1 (stereo unspecified)	·	-14.3	-5.1%	·	·	·
COc1cccc(N(CC(=O)NC2CCCC2)C(=O)CCC(=O)Nc2cc(C)on2)c1	-5.4%	7.6	0.2%	i	-12.3%	-15.9%[46.1 µM]
CC1=CC2C(C(O)CC3(C)C2CC(C)C32OCOC23COCO3)C2(C)C/C(=C\O)C(=O)C=C12 (stereo unspecified)	12.6µM*	-98.9*	39.8µM*	?	?	7.94µM*
CC1Cc2cc(-c3csc(NC(=O)Cc4cccs4)n3)ccc2N1S(C)(=O)=O (stereo unspecified)	?	-99.8*	5.62µM*	?	?	?
CCCSCC(=O)Nc1ncc2c(n1)-c1ccccc1CC2	-5.5%	-95.3*	18.4%	i	?	7.8%[46.1 µM]
c1cnc(N2CCN(Cc3c[nH]c4ccccc34)CC2)nc1	12.6µM*	-4.6	?	·	-5.3%	?
CCCC(C)C1(CC)C(=O)NC(=Nc2ccc(OC)cc2)NC1=O (stereo unspecified)	-15.9%	-60.1*	-20.5%	-7.3%	18.4%	2.1%
SMILES	Vaccinia Venus	HCMV antiviral	FMDV antiviral	VACV mCherry inh	LASV entry inh	Marburg entry inh
Cc1ccc(Nc2nc(-c3cccnc3)nc3ccccc23)cc1	?	-68.8*	-18.6%	-5.9%	?	3.98µM*
Cc1ccnc2ccc(Br)cc12	-2.6%	·	·	-9.6%	·	·
CCCn1c(=O)[nH]c(=O)c2c1nc(-c1ccc(OC)c(Br)c1)n2CCOC	0.9%	-8.1	-10.7%	-7.0%	7.94µM*	1.9%[46.1 µM]
Cc1ccc(-n2nc3c(=O)n(CCCC(=O)NCc4ccccc4C)nc(C)c3c2C)cc1	-28.3%	-10.3	-20.7%	?	15.0%[46.1 µM]	·
CCOc1ccc(S(=O)(=O)N(C)CCO)cc1-c1nc2c(C(C)(C)C)nn(C)c2c(=O)[nH]1	-24.1%	-13.4	-0.3%	-26.5%	2.82µM*	-31.5%
c1ccc(Nc2nc(-c3cccnc3)nc3ccccc23)cc1	·	·	-17.4%	·	·	·
COCCNC(=S)NN=C1CCCCCC1	·	-115.1*	3.9%	·	·	·
O=C1C=CC(=C(c2ccc(O)cc2)c2ccc(O)cc2)C=C1	1.8%	-100.1*	12.6µM*	-26.8%	·	·
CN(CCOc1ccc(Cl)cc1)C(=O)c1cc(-c2ccco2)nc2ccccc12	-14.0%	-24.7	35.5µM*	i	?	?
O=[N+]([O-])c1ccc(Cl)c(S(=O)(=O)Nc2ccc(-c3ccc(N4CCCC4)nn3)cc2)c1	-29.8%	-64.3*	36.6%	i	7.2%	8.8%
O=C(CN1C(=O)COc2ccc(S(=O)(=O)NC3CCCC3)cc21)Nc1ccc(Cl)cc1	-11.8%	30.7	38.0%	-14.5%	2.4%[46.1 µM]	·
COC(=O)c1cc(C(=O)N2CCN(c3ccccc3OC)CC2)cc([N+](=O)[O-])c1	-15.5%	?	-7.1%	2.82µM*	-27.7%	?
COc1ccc(/C=N/n2c(=O)[nH]c3c([nH]c4ccc(Br)cc43)c2=O)cc1CN1CCOCC1	-18.7%	70.8	-18.5%	-20.0%	19.6%	-26.2%
C=CCNC(=O)[C@@]1(Sc2ccc(OC)cc2)CC(=O)N[C@@H]1c1ccc(OC)cc1	·	-23.9	·	·	·	·
CCOc1cc(/C=N/NC(=O)N/N=C/c2ccc(O)c(OCC)c2)ccc1O	?	25.0	-27.1%	?	?	7.08µM*
Cc1cc(C)cc(NC(=O)CCCn2c(=O)c3cccn3c3ccccc32)c1	-6.2%	-18.3	-14.2%	0.3%	?	·
c1cc(-c2sc(-c3ccncc3)c(-c3ccncc3)c2-c2ccncc2)ccn1	14.8%	-78.9*	-26.0%	i	-2.4%	?
CCOC(=O)[C@]12Cc3cc(OC)ccc3[C@H]1N(C1CCCCC1)C(=O)c1ccccc12	?	-101.0*	8.91µM*	?	·	·
Cc1ccc2nc(-c3cccs3)c(Nc3c(C)cccc3C)n2c1	-14.6%	18.4	?	-24.0%	-2.3%[46.1 µM]	7.08µM*
O=c1c(-c2cccs2)nc2cnc(N3CCNCC3)nc2n1Cc1cccs1	·	·	-12.1%	·	·	·

Compound activity (PubChem BioAssay)
